Bioassay records deposited in PubChem by National Center for Advancing Translational Sciences (NCATS).
D3 ag: D3 dopamine receptor (human) agonism; P35462; D3R DiscoveRx beta-arrestin cells, luminescence, 90 min; max activation, %; actives 0.58% (n = 410,000); AID 652048; in the data active means max activation above about 30%
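Cells at 1500/well, incubated overnight, then treated with pinned compounds (dopamine as control) for 90 min at 37 degrees C. DiscoveRx reagent added for 30 - 60 minutes at room temperature; luminescence read.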
D1 PAM: potentiators of human D1 dopamine receptor. P21728. HEK293 TREx D1 cells, calcium flux, dopamine EC20 potentiation. potentiation, % at 10 µM. actives 0.036% (n = 360,000). AID 504651; in the data active means potentiation above about 30%
Target sequence (P21728 whole entry, looked up): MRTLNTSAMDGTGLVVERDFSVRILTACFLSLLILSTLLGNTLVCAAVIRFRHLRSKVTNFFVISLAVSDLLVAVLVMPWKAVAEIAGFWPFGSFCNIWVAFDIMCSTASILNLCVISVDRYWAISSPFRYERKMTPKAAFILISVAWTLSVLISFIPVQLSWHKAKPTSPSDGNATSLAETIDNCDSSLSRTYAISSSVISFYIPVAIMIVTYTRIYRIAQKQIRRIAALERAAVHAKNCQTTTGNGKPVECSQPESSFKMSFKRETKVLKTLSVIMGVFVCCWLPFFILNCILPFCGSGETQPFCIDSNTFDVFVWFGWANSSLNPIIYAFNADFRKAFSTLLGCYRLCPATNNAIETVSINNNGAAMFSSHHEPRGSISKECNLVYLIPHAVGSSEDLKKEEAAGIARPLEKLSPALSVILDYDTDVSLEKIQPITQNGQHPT
D1 antagonist: antagonists of human D1 dopamine receptor | P21728 | actives 3.2% (n = 360,000) | activity change, negative = inhibition, % at 10 µM | HEK293 TREx D1 cells, calcium flux, dopamine EC80; hits give low values; in the data active means activity change below about -30%
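Compound effects on dopamine-evoked calcium signalling were measured in tetracycline-induced HEK293 Trex D1 cells. Dopamine at EC80 followed a 180 s compound pre-read, and fluorescence was tracked kinetically for 180 s more.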
D1 ag: activates the human D1 dopamine receptor. HEK293 T-REx D1 cells, calcium flux, agonist mode. activation, % at 2 µM. actives 1% (n = 360,000). AID 504660; in the data active means activation above about 30%
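Agonism was scored from calcium flux recorded over 180 s (1 read/s) after pintool compound addition, following a 10-cycle baseline. Cells were inducible force-coupled HEK293 TREx D1, plated overnight at 30 C and loaded with no-wash calcium dye.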
DRD3 antagonist: D3 dopamine receptor (human) antagonism; P35462; D3R cells, DiscoveRx beta-arrestin luminescence, antagonist mode; hits give low values; max response, negative = inhibition, %; actives 2.5% (n = 360,000); in the data active means max response below about -50%; inconclusive means no clear call, values can overlap the other calls
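Cells plated overnight at 1500 cells/well, then exposed to library compounds with dopamine controls for 90 minutes at 37 degrees C. DiscoveRx reagent added for 30–60 minutes at room temperature; luminescence read, quantitative HTS format.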
Numbers stand for hits. A selection: hits, their analogues and other compounds. The true share with any hit is near 6%.

For CN1CCN(S(=O)(=O)c2ccc(N3CCN(S(=O)(=O)/C=C/c4ccccc4)CC3)nc2)CC1 the results were D3 ag inactive, D1 PAM inactive, D1 antagonist -49, D1 ag inactive and DRD3 antagonist inactive.
Screening O=Cc1cn(CC(=O)N2CCCc3ccccc32)c2ccccc12 returned D3 ag inactive, D1 PAM inactive, D1 antagonist inactive, D1 ag inactive and DRD3 antagonist -56.5.
For CCN(C(=O)Cn1c(=O)oc2cc(Cl)ccc21)c1cccc(C(F)(F)F)c1 the results were D3 ag inactive, D1 PAM inactive, D1 antagonist inactive and D1 ag inactive.
Screening Cc1c(NC(=O)CSc2nnnn2-c2ccc(O)cc2)c(=O)n(-c2ccccc2)n1C returned D3 ag inactive, D1 PAM inactive, D1 antagonist -47, D1 ag inactive and DRD3 antagonist inactive.
For Cc1c(Cl)cccc1NC(=O)Nc1nnc(N(C)Cc2ccccc2)s1 the results were D3 ag inactive, D1 PAM inactive, D1 antagonist inactive and D1 ag inactive.
Screening O=S(=O)(NCc1c(Cl)cccc1Oc1ccccc1)c1ccc(F)cc1 returned D3 ag inactive, D1 PAM inactive, D1 antagonist -34.1, D1 ag inactive and DRD3 antagonist inactive.
`COc1cc(NC(=O)COC(=O)C2CC2)c(C)cc1[N+](=O)[O-]` gave D3 ag inactive, D1 PAM inactive, D1 antagonist inactive, D1 ag inactive and DRD3 antagonist inactive.
CC(C)(C)OC(=O)NCC12C=CC(O1)C1C(=O)N(Cc3ccccc3)C(=O)C12 (centres undefined) was read as D3 ag inactive, D1 PAM inactive, D1 antagonist -33, D1 ag inactive and DRD3 antagonist inactive.
Screening CN(C)c1ccc(-c2nc3cnccn3c2Nc2cccc(C(F)(F)F)c2)cc1 returned D3 ag inactive, D1 PAM inactive, D1 antagonist inactive and D1 ag inactive.
For CCN(CC)S(=O)(=O)c1ccc(S(=O)(=O)N(Cc2ccccn2)Cc2ccco2)cc1 the results were D3 ag inactive, D1 PAM inactive, D1 antagonist -56, D1 ag 31 and DRD3 antagonist inactive.
`CC1CCCN(C(=O)CSCC(=O)Nc2nc(-c3cccs3)cs2)C1` (centres undefined) gave D3 ag inactive, D1 antagonist -84, D1 ag inactive and DRD3 antagonist inactive.
For CCCCn1c(N)c(N(CCOC)C(=O)c2ccc(C)c(S(=O)(=O)N3CCCCC3)c2)c(=O)[nH]c1=O the results were D3 ag inactive, D1 PAM inactive, D1 antagonist -38.0, D1 ag inactive and DRD3 antagonist inactive.
CCOC(=O)N1CCN(C(=O)CSCC(=O)Nc2nc(-c3ccc(OC)cc3)cs2)CC1 was read as D3 ag inactive, D1 PAM inactive, D1 antagonist inactive, D1 ag inactive and DRD3 antagonist inactive.
`Cc1ccc([N+](=O)[O-])cc1NC(=O)Nc1onc(C)c1C` gave D3 ag inactive, D1 PAM inactive, D1 antagonist -36, D1 ag inactive and DRD3 antagonist inactive.
Screening COc1ccc(Cn2c(C(=O)O)c(CNCc3ccccc3F)c3ccc(OC)cc32)cc1 returned D3 ag inactive, D1 PAM inactive, D1 antagonist inactive and D1 ag inactive.
CN1C(=O)c2[nH]nc(-c3ccc(F)cc3)c2C1c1cccc(O)c1 (centres undefined) was read as D3 ag inactive, D1 PAM inactive, D1 antagonist inactive and D1 ag inactive.
Screening N#Cc1cc2c(nc1SCc1cccc(Cl)c1)CCCCC2 returned D3 ag inactive, D1 PAM inactive, D1 antagonist -39, D1 ag inactive and DRD3 antagonist inactive.
`Clc1ccccc1N1CCN(Cc2c[nH]c3ccccc23)CC1` gave D3 ag inactive and DRD3 antagonist -78.
COc1ccc(/C=C/c2ccc3cccc(O)c3n2)cc1Br was read as D3 ag inactive, D1 PAM inactive, D1 antagonist inactive, D1 ag inactive and DRD3 antagonist inconclusive.
Cc1cc(C)cc(NC2=CC(c3cccc(F)c3)N(c3cc(C)cc(C)c3)C2=O)c1 (centres undefined) was read as D3 ag inactive, D1 PAM inactive, D1 antagonist inactive and D1 ag inactive.
For O=C(COC(=O)[C@H](Cc1ccccc1)NC(=O)c1cccs1)NC1CCCCC1 the results were D3 ag inactive, D1 PAM inactive, D1 antagonist -43, D1 ag inactive and DRD3 antagonist inactive.
Screening O=C(Nc1cccc(F)c1)c1cccnc1NCCc1ccccc1 returned D3 ag inactive, D1 PAM inactive, D1 antagonist inactive, D1 ag inactive and DRD3 antagonist inactive.
